From PubChem BioAssay (NCI)
About 79,000 compounds went through this panel and 15% of them were active in at least one assay; those are over-represented in the sample as a whole. A number with no mark means an inactive call. Active and inactive are the calls of the source. Cut-off read from the data, not from the text of the source: active = growth inhibition above about 70%; inactive = the rest.

Legend:
[1] = NCI Yeast Anticancer Drug Screen. Data for the rad52 strain (AID 147);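 note: 0% = growth of vehicle-treated control cultures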; conditions: S. cerevisiae rad52 mutant growth inhibition, hits give high values
Outline: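 Screen used a yeast mutant impaired in DNA repair. After compound exposure, growth was measured. Values reflect inhibition compared with vehicle-treated cells.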

[2] = NCI Yeast Anticancer Drug Screen. Data for the wt1 strain (AID 149);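 note: 0% = growth of vehicle-treated wt1 cultures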; conditions: S. cerevisiae wt1 strain (SPY 50644) growth inhibition, hits give high values
Outline: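 wt1 strain grown with compound or vehicle; inhibition taken from the growth difference.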

[3] = NCI Yeast Anticancer Drug Screen. Data for the rad50EPP+ strain (AID 151);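 note: 0% = growth of vehicle-treated control cultures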; conditions: S. cerevisiae rad50 mutant strain, hits give high values
Outline: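 Exposing the rad50EPP+ strain to each compound, growth was compared with vehicle-only cultures to give inhibition.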

[4] = NCI Yeast Anticancer Drug Screen. Data for the mgt1 strain (AID 153); conditions: S. cerevisiae mgt1 mutant growth inhibition, hits give high values
Outline: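 Genetically defined yeast (mgt1) treated with compound; inhibition of growth expressed against vehicle-treated controls.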

[5] = NCI Yeast Anticancer Drug Screen. Data for the rad50 strain (AID 155);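 note: 0% = growth of vehicle-only cultures of the same strain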; conditions: S. cerevisiae rad50 strain growth inhibition, hits give high values
Outline: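 DNA repair mutant yeast, compound exposure, growth read-out; inhibition is taken relative to vehicle.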

[6] = NCI Yeast Anticancer Drug Screen. Data for the mec2-1 strain (AID 157); conditions: S. cerevisiae mec2-1 strain, hits give high values
Outline: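 Readout is yeast growth inhibition, normalised to vehicle-treated controls, in the mec2-1 strain exposed to compound.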

[7] = NCI Yeast Anticancer Drug Screen. Data for the rad14 strain (AID 159);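 note: 0% = growth of vehicle-treated control cultures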; conditions: S. cerevisiae rad14 strain growth inhibition, hits give high values
Outline: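 DNA repair-defective yeast, compound-exposed; % growth inhibition derived by comparison with vehicle-treated controls.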

[8] = NCI Yeast Anticancer Drug Screen. Data for the sgs1 mgt1 strain (AID 161);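 note: 0% = growth of cultures given vehicle only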; conditions: S. cerevisiae sgs1 mgt1 strain, hits give high values
Outline: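 Growth of a repair-deficient yeast mutant was monitored after compound treatment and expressed as inhibition relative to vehicle-treated cultures.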

[9] = NCI Yeast Anticancer Drug Screen. Data for the cln2 rad14 strain (AID 165);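 note: 0% = growth equal to vehicle treated cultures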; conditions: S. cerevisiae cln2 rad14 strain, hits give high values
Outline: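 Relative to vehicle controls, growth inhibition of compound-treated cln2 rad14 yeast was recorded.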

[10] = NCI Yeast Anticancer Drug Screen. Data for the bub3 strain (AID 167); conditions: S. cerevisiae bub3 mutant strain, hits give high values
Outline: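 In this screen, a yeast mutant lacking normal mitotic checkpoint function is challenged with compound. Relative growth versus vehicle gives the inhibition value.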

[11] = NCI Yeast Anticancer Drug Screen. Data for the wt2 strain (AID 169);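 note: 0% = growth of vehicle-treated yeast cultures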; conditions: S. cerevisiae wt2 strain growth inhibition, hits give high values
Outline: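 Values express reduction in yeast growth under compound treatment, referenced to vehicle-treated cells.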

[12] = NCI Yeast Anticancer Drug Screen. Data for the mlh1 strain (AID 171);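 note: 0% = growth of vehicle-treated control cultures of the same strain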; conditions: S. cerevisiae mlh1 strain growth inhibition, hits give high values
Outline: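 Steps: expose the defined-mutant yeast strain to compound; expose a parallel culture to vehicle; measure growth; express compound effect as inhibition relative to the vehicle culture.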

[13] = NCI Yeast Anticancer Drug Screen. Data for the sgs1 strain (AID 173);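 note: 0% = growth of vehicle-only control cultures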; conditions: S. cerevisiae sgs1 mutant, hits give high values
Outline: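 Treat defined-mutant yeast with compound; measure growth; calculate inhibition relative to vehicle-treated cells.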

[14] = NCI Yeast Anticancer Drug Screen. Data for the mlh1 rad18 strain (AID 175); conditions: S. cerevisiae mlh1 rad18 strain growth inhibition, hits give high values
Outline: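 Test agents were incubated with a yeast strain of defined genotype (DNA damage repair defect). Inhibition of growth was derived by comparison with vehicle-exposed cultures.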

[15] = NCI Yeast Anticancer Drug Screen. Data for the rad18 strain (AID 177); conditions: S. cerevisiae rad18 mutant growth inhibition, hits give high values
Outline: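 A genetically defined yeast mutant impaired in DNA damage repair was treated with test compounds, then its growth was measured against cultures receiving vehicle alone.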

[16] = at 5.0 µM (retest, dose inferred, filed as 0.5)
[17] = at 50.0 µM (retest, dose inferred, filed as 5.0)

## FC(F)(F)c1cc(NC(=S)N2c3ccccc3-n3cccc3C2c2cccnc2)cc(C(F)(F)F)c1 (stereo not drawn)
[1]; at 1.2 µM
  growth inhibition: -3%
[1]; at 3.7 µM
  growth inhibition: -5%
[1]; at 11.0 µM
  growth inhibition: -9%
[1]; at 33.0 µM
  growth inhibition: -3%
[1]; at 100.0 µM
  growth inhibition: -4%
[2]; at 1.2 µM
  growth inhibition: 2%
[2]; at 3.7 µM
  growth inhibition: -5%
[2]; at 11.0 µM
  growth inhibition: -4%
[2]; at 33.0 µM
  growth inhibition: -6%
[2]; at 100.0 µM
  growth inhibition: -9%
[3]; at 1.2 µM
  growth inhibition: 1%
[3]; at 3.7 µM
  growth inhibition: 6%
[3]; at 11.0 µM
  growth inhibition: 18%
[3]; at 33.0 µM
  growth inhibition: 42%
[3]; at 100.0 µM
  growth inhibition: 57%
[4]; at 1.2 µM
  growth inhibition: -10%
[4]; at 3.7 µM
  growth inhibition: -5%
[4]; at 11.0 µM
  growth inhibition: -17%
[4]; at 33.0 µM
  growth inhibition: -36%
[4]; at 100.0 µM
  growth inhibition: -17%
[5]; at 1.2 µM
  growth inhibition: -13%
[5]; at 3.7 µM
  growth inhibition: -3%
[5]; [16]
  growth inhibition: 10%
[5]; at 11.0 µM
  growth inhibition: 9%
[5]; at 33.0 µM
  growth inhibition: 3%
[5]; [17]
  growth inhibition: 57%
[5]; at 50.0 µM
  growth inhibition: 74.7% (active)
[5]; at 100.0 µM
  growth inhibition: 2%
[6]; at 1.2 µM
  growth inhibition: -5%
[6]; at 3.7 µM
  growth inhibition: -4%
[6]; [16]
  growth inhibition: -6%
[6]; at 11.0 µM
  growth inhibition: -2%
[6]; at 33.0 µM
  growth inhibition: -1%
[6]; [17]
  growth inhibition: 51%
[6]; at 50.0 µM
  growth inhibition: 47.1%
[6]; at 100.0 µM
  growth inhibition: -1%
[7]; at 1.2 µM
  growth inhibition: 2%
[7]; at 3.7 µM
  growth inhibition: 0%
[7]; at 11.0 µM
  growth inhibition: -1%
[7]; at 33.0 µM
  growth inhibition: -3%
[7]; at 100.0 µM
  growth inhibition: -5%
[8]; [16]
  growth inhibition: -3%
[8]; [17]
  growth inhibition: 69%
[8]; at 50.0 µM
  growth inhibition: 44.5%
[9]; [16]
  growth inhibition: -10%
[9]; [17]
  growth inhibition: 21%
[9]; at 50.0 µM
  growth inhibition: 43.6%
[10]; at 1.2 µM
  growth inhibition: -1%
[10]; at 3.7 µM
  growth inhibition: -5%
[10]; [16]
  growth inhibition: -3%
[10]; at 11.0 µM
  growth inhibition: -5%
[10]; at 33.0 µM
  growth inhibition: -4%
[10]; [17]
  growth inhibition: 45%
[10]; at 50.0 µM
  growth inhibition: 26.4%
[10]; at 100.0 µM
  growth inhibition: -9%
[11]; at 1.2 µM
  growth inhibition: -2%
[11]; at 3.7 µM
  growth inhibition: -3%
[11]; at 11.0 µM
  growth inhibition: -2%
[11]; at 33.0 µM
  growth inhibition: -1%
[11]; at 100.0 µM
  growth inhibition: 2%
[12]; at 1.2 µM
  growth inhibition: -2%
[12]; at 3.7 µM
  growth inhibition: -1%
[12]; at 11.0 µM
  growth inhibition: -4%
[12]; at 33.0 µM
  growth inhibition: -4%
[12]; at 100.0 µM
  growth inhibition: 6%
[13]; at 1.2 µM
  growth inhibition: -8%
[13]; at 3.7 µM
  growth inhibition: -3%
[13]; at 11.0 µM
  growth inhibition: -2%
[13]; at 33.0 µM
  growth inhibition: -2%
[13]; at 100.0 µM
  growth inhibition: 1%
[14]; [16]
  growth inhibition: -7%
[14]; [17]
  growth inhibition: 69%
[14]; at 50.0 µM
  growth inhibition: 70.7% (active)
[15]; at 1.2 µM
  growth inhibition: -1%
[15]; at 3.7 µM
  growth inhibition: -6%
[15]; at 11.0 µM
  growth inhibition: 0%
[15]; at 33.0 µM
  growth inhibition: -2%
[15]; at 100.0 µM
  growth inhibition: -2%
